# Assay results reported in PubChem BioAssay (NCATS).
# “And” between values parts separate entries of the source, which are not always exact repeats. Identical values can stand only once. Results filed as inconclusive are left out. The source made the active and inactive calls. Unless noted, the call rests on the fitted dose curve; in most records, active means well fitted curve in either direction with a large enough effect (not every such curve was filed as active); inconclusive means small, poorly fitted or top-dose-only effect, or another doubt; inactive means flat fitted curve, though single readings scatter.
# Assays:
# [1] = AP1 Signaling Pathway (AID 357); conditions: ME-180 (cervical carcinoma) AP-1-bla reporter, EGF-induced, beta-lactamase ratio, 5 h; at 17.2 µM (top of the series) unless noted;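 further: ME-180 reporter cells stimulated with EGF at its EC50 level; on the % scale 0 is the no-effect control and ±100 the full control effect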
# Summary of the method: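 Modulation of EGF-driven AP-1 transcription was assessed with a beta-lactamase reporter in ME-180 cells. Compound and EC50 EGF were co-incubated 5 hours at 37 °C before 2.5-hour CCF4 loading at room temperature and dual-emission reading.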
# [2] = biological target: Lysosomal acid glucosylceramidase (Homo sapiens) (UniProt P04062); test: Glucocerebrosidase-p2 (AID 348; in the data active means potency below about 10 µM; further: potency means the concentration at half of the fitted maximal effect); conditions: purified GBA, blue fluorogenic substrate, 40 min
# Summary of the method: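 Compounds titrated from 0.6 nM upwards against 0.2 nM enzyme in pH 5.9 citric acid/KH2PO4, taurocholate, tween-20; blue fluorogenic substrate 80 uM, 40 min room temperature, stopped and read Ex 365/Em 440 for AC50.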
# [3] = biological target: Cytochrome P450 1A2 (Homo sapiens) (UniProt P05177); test: p450-cyp1a2 (AID 410; calls by dose curve; further: potency means the concentration at half of the fitted maximal effect;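 on activity change, negative = inhibition: -100% = full effect of reference inhibitor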)
# Summary of the method: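 Luminescent readout of luciferin formed from Luciferin-ME by human CYP1A2; data normalized against complete inhibition by 57 uM furafylline. Enzyme 20nM, substrate 100uM at Km, 100mM KPO4 buffer, 60 min reaction at room temperature.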
# [4] = NFAT Signaling Pathway (AID 444); conditions: Jurkat NFAT-bla M1, carbachol, beta-lactamase ratio, 5 h;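 further: carbachol stimulus at about its EC50 of 1 µM final; on the % scale 0 is the no-effect control and ±100 the full control effect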
# Summary of the method: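 Jurkat cells carrying an NFAT-driven β-lactamase reporter and co-transfected muscarinic M1 receptor were treated with compound plus carbachol (1 uM final, an EC50 level) for 5 h at 37 °C. CCF4 loading followed for 1 h at RT; 460/530 nm ratio gave %activity.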
# Cytochrome P450 1A2 (Homo sapiens), sequence (P05177 whole entry, looked up): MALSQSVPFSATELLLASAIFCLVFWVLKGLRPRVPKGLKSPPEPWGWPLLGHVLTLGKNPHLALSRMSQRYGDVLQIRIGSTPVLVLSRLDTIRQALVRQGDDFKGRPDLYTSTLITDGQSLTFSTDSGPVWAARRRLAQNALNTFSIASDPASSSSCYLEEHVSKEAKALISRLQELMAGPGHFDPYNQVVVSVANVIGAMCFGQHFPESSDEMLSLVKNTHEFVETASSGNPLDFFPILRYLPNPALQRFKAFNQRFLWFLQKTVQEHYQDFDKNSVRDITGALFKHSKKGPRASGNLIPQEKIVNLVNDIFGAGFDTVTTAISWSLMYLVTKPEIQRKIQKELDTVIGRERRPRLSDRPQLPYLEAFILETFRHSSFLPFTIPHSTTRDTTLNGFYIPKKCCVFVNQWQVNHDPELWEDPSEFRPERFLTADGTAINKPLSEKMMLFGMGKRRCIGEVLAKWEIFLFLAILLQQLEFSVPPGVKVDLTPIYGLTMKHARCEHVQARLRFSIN
# Lysosomal acid glucosylceramidase (Homo sapiens), sequence (P04062 whole entry, looked up): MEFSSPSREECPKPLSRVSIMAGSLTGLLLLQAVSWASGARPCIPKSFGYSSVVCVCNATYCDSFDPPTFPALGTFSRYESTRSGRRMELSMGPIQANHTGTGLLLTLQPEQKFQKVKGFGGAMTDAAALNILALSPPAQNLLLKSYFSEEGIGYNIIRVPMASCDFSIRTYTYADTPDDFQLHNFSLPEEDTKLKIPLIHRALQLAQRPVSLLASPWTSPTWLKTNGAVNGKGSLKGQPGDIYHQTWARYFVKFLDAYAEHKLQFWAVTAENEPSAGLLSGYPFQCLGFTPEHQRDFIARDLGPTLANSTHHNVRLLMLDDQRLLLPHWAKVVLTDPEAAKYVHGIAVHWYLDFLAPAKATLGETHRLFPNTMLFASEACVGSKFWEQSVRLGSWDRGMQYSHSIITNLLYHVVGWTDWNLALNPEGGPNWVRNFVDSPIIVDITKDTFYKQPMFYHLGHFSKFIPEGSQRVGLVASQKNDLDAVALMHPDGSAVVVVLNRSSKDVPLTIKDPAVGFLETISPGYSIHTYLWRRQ
structure (smiles),measurement,setting,value
OCCOCCN1CCN(C(c2ccccc2)c2ccc(Cl)cc2)CC1 (stereo unspecified),"activity change, negative = inhibition",[1],3.37% (inactive)
O=C(O)/C=C(\CC(=O)O)C(=O)O,Potency,[2],> 11.4 µM (inactive)
same,"activity change, negative = inhibition",[1],3.65% [at 7.69 µM] (inactive)
same,Potency,[3],inactive
same,"activity change, negative = inhibition",[4]; at 7.69 µM (top of the series),26.4% (inactive)
CCCC(=O)O[C@]1(C(=O)CCl)[C@@H](C)C[C@H]2[C@@H]3CCC4=CC(=O)C=C[C@]4(C)[C@@]3(F)C(=O)C[C@@]21C,"activity change, negative = inhibition",[1],2.19% (inactive)
CC1(C)O[C@@H]2C[C@H]3[C@@H]4CCC5=CC(=O)C=C[C@]5(C)[C@@]4(F)[C@@H](O)C[C@]3(C)[C@]2(C(=O)CO)O1,"activity change, negative = inhibition",[1],4.43% (inactive)
C[C@]12CCC(=O)C=C1CC[C@@H]1[C@@H]2[C@@H](O)C[C@@]2(C)[C@H]1CC[C@]2(O)C(=O)COC(=O)CCC(=O)O,"activity change, negative = inhibition",[1],-1.32% (inactive) and 11.9% (inactive)
same,"activity change, negative = inhibition",[4]; at 17.2 µM (top of the series),10.9% (inactive)
CCN(CC)CCOc1ccc(/C(=C(\Cl)c2ccccc2)c2ccccc2)cc1,"activity change, negative = inhibition",[1],9.05% (inactive)
same,Potency,[3],12.6 µM (active)
same,"activity change, negative = inhibition",[4]; at 17.2 µM (top of the series),-12.4% (inactive)
Brc1ccc([C@H]2CN3CCSC3=N2)cc1,"activity change, negative = inhibition",[1],10.4% [at 38 µM] (inactive)
same,Potency,[3],15.8 µM (active)
same,"activity change, negative = inhibition",[4]; at 38 µM (top of the series),-10.1% (inactive)
CC(=O)OCC[N+](C)(C)C,"activity change, negative = inhibition",[1],-2.55% (inactive)
same,"activity change, negative = inhibition",[4]; at 17.2 µM (top of the series),122% [activator] (active)
C[C@H]1C[C@@H]2[C@H]([C@@H](O)C[C@@]3(C)[C@H]2CC[C@]3(O)C(=O)CO)[C@@]2(C)C=CC(=O)C=C12,"activity change, negative = inhibition",[1],4.57% (inactive)
same,"activity change, negative = inhibition",[4]; at 17.2 µM (top of the series),17.5% (inactive)
CN1CCCN(C(c2ccccc2)c2ccc(Cl)cc2)CC1 (stereo unspecified),"activity change, negative = inhibition",[1],14.9% (inactive)
same,"activity change, negative = inhibition",[4]; at 17.2 µM (top of the series),-95.8% (active)
